{"source": "the OligoGym collection", "data": [{"molecular_target": "NRN1", "experiment": "pooled miR-30 sensor sort-seq; sequence = guide strand", "settings": "shRNA", "values": [{"sequence": "TTCTTTTCTCAGTTTATCCCAC", "sensor-assay potency score (higher = more potent)": -0.535}, {"sequence": "TCGTCTTGTCGTCCAGGCCCTG", "sensor-assay potency score (higher = more potent)": -1.79}, {"sequence": "TCAGTGAAATATATCTGCCGTT", "sensor-assay potency score (higher = more potent)": -1}, {"sequence": "TTGTCGTCCAGGCCCTGCGGGT", "sensor-assay potency score (higher = more potent)": -1.62}, {"sequence": "TTGAAGACCGCATCGCACTTGC", "sensor-assay potency score (higher = more potent)": 0.325}, {"sequence": "TTGATGTTCGTCTTGTCGTCCA", "sensor-assay potency score (higher = more potent)": 0.18}, {"sequence": "TCTTGATGTTCGTCTTGTCGTC", "sensor-assay potency score (higher = more potent)": -0.712}, {"sequence": "TGATGTTCGTCTTGTCGTCCAG", "sensor-assay potency score (higher = more potent)": -0.489}, {"sequence": "TTCGTCTTGTCGTCCAGGCCCT", "sensor-assay potency score (higher = more potent)": -0.542}, {"sequence": "TTGGATGTTGAGGTTTTTGGAT", "sensor-assay potency score (higher = more potent)": -0.637}, {"sequence": "TTATCCCACATATCTTTCGCCC", "sensor-assay potency score (higher = more potent)": -1.13}, {"sequence": "ATCAGTGAAATATATCTGCCGT", "sensor-assay potency score (higher = more potent)": -0.0404}]}, {"molecular_target": "NRTN", "experiment": "pooled miR-30 sensor sort-seq; sequence = guide strand", "settings": "shRNA", "values": [{"sequence": "TCTCAGTACAGTTATCGCGAGA", "sensor-assay potency score (higher = more potent)": -1.15}, {"sequence": "TATCTCAGTACAGTTATCGCGA", "sensor-assay potency score (higher = more potent)": 0.0428}, {"sequence": "AACAGCACCGTCTCGTCGGACG", "sensor-assay potency score (higher = more potent)": -1.59}, {"sequence": "TCCTCGTAGGCCGTCGGGCGGC", "sensor-assay potency score (higher = more potent)": -1.9}, {"sequence": "TGGCGCAGTCGTCGCAGCCCGA", "sensor-assay potency score (higher = more potent)": -1.96}, {"sequence": "TCGTCCTCGTAGGCCGTCGGGC", "sensor-assay potency score (higher = more potent)": -1.36}, {"sequence": "ATGGACAGCACGGAGCTGCAGA", "sensor-assay potency score (higher = more potent)": -1.37}, {"sequence": "TAGCGGAACAGCACCGTCTCGT", "sensor-assay potency score (higher = more potent)": -0.209}, {"sequence": "TGCACCGTGTGGTAGCGGCTGT", "sensor-assay potency score (higher = more potent)": -1.01}, {"sequence": "TCGTCGCAGCCCGAGGTCGTAG", "sensor-assay potency score (higher = more potent)": -1.65}]}, {"molecular_target": "NRXN1", "experiment": "pooled miR-30 sensor sort-seq; sequence = guide strand", "settings": "shRNA", "values": [{"sequence": "TTTTGAGACAAGTCGTAGCAGA", "sensor-assay potency score (higher = more potent)": -0.143}, {"sequence": "TTTGTGTCAATCTTTACAGTGT", "sensor-assay potency score (higher = more potent)": 0.163}, {"sequence": "TAAAGATATATGTCGTCCCAGG", "sensor-assay potency score (higher = more potent)": -1.02}, {"sequence": "ATTGTTGCAAGCACACACCTTG", "sensor-assay potency score (higher = more potent)": -0.22}, {"sequence": "AAGATTGACATAATCAGCCGAT", "sensor-assay potency score (higher = more potent)": 0.46}, {"sequence": "TTGAACTTCAGCCATTTGCCGG", "sensor-assay potency score (higher = more potent)": -0.927}, {"sequence": "TAAGTTTATATTATGTCTCAGA", "sensor-assay potency score (higher = more potent)": -0.557}, {"sequence": "TAGAATTAATCCATCTAGGGAT", "sensor-assay potency score (higher = more potent)": -0.432}, {"sequence": "TATTTCTATACAAGTGTCCATT", "sensor-assay potency score (higher = more potent)": -1.16}, {"sequence": "TATCATTGAGGTTATAGCCAGC", "sensor-assay potency score (higher = more potent)": -0.792}, {"sequence": "TATTTTTATATACAACCTCTTT", "sensor-assay potency score (higher = more potent)": -1.15}, {"sequence": "TTTCTTTAGCTACTCCTCCTAT", "sensor-assay potency score (higher = more potent)": -0.523}]}, {"molecular_target": "NT5C3L", "experiment": "pooled miR-30 sensor sort-seq; sequence = guide strand", "settings": "shRNA", "values": [{"sequence": "TGGAACACTTTCATCTGTCGGA", "sensor-assay potency score (higher = more potent)": -0.0202}, {"sequence": "TTGGACTCTCTAACCACCTGGG", "sensor-assay potency score (higher = more potent)": 0.443}, {"sequence": "TATCTGAAACTTCTGAATCTTC", "sensor-assay potency score (higher = more potent)": -0.418}, {"sequence": "TCAGAAATCACCTGTAACCGGT", "sensor-assay potency score (higher = more potent)": -0.094}, {"sequence": "TTGTGTGCTTTGGTCCACCATT", "sensor-assay potency score (higher = more potent)": -1.32}, {"sequence": "TTTCCATTATATGCAAACCTGC", "sensor-assay potency score (higher = more potent)": -1.3}]}]}
